# Test results taken from PubChem BioAssay (NCATS).
# Values joined by “and” are separate entries in the source; they are usually repeats but may differ in a detail not shown here. Equal entries are not always repeated. Results filed as inconclusive are left out. The source holds several records for some structures; these can differ, active in one and inactive in another. Unmarked numbers belong to inactive results. Active and inactive are the calls of the source. The call rests on the fitted dose curve; in most records, active means well fitted cell-killing curve with a large enough effect; inconclusive means small, poorly fitted or top-dose-only effect, or effect the other way; inactive means no such curve, though single readings can be large or run the other way.
# Assay: Viability qHTS for spleen associated tyrosine kinase inhibitor (SYKi) naive MV4-11 cells (AID 1963823); further: nearly all actives have a fitted effect of over 40% in size
# Conditions: MV4-11 AML viability, CellTiter-Glo luminescence, 72 h; series mostly up to 45 µM; viability (% of control): at the top concentration
# Excerpt: Department of Medicine, Hematology/Oncology
# University Hospital Frankfurt, Germany.
# Trials have shown promising clinical activity of the selective SYK inhibitor entospletinib in patients with high expressing HOXA9/MEIS1 acute leukemias. As the development of resistance mechanisms is a common problem in the use of targeted drugs, we performed a chemical library screen to identify drug sensitivities in SYK inhibitor resistant AML cells. […] Glucocorticoids are potent immunosuppressants which work in part by inhibiting the transcription of cytokine genes.
# Described herein is a viability screen to look for activity in the SYK inhibitor naive cell line against four NCATS compound libraries (MIPE 5.0, NPC, NPACT, and Kinase) totaling 11372 compounds. Active hits were reacquired for confirmation and further secondary assay testing.
# SEQUENCE No. (e.g., 1, 2, 3, etc.); […] (e.g., Cells, Incubation, Reagent, etc.); VALUE; DESCRIPTION.
# 1; Media; 2uL; white, solid-bottom Corning assay plate.
# 2; Compounds; 23nL; Echo acoustic dispenser.
# 3; Cell; 5uL; 500 cells per well.
# 4: Incubation; 72hr; 37 C, 5% CO2, 95% humidity.
# 5; Reagent; 3uL; CellTiter-Glo reagent (Promega).
# 6; Incubation; 10min; room temperature.
# 7; Detection; Luminescence; ViewLux plate reader (PerkinElmer).
# NOTES (numbers refer to Sequence numbers above
# 1. Quantitative high-throughput screening (qHTS) of small molecule compounds was conducted on naive SYKi MV4-11 cell line.
# 2. Twenty-three nanoliter of small molecule compounds were added to each assay plates using the Echo acoustic dispenser (Beckman Coulter).
# 3. Cells were seeded into the assay plates at a final density of 500 cells in 5uL of media per well using the Multi-drop Combi dispenser.
# 4. Plates were covered with stainless steel gasketed lids and incubated for 72 hours at standard cell culture conditions.
# 5. Viability was assessed by adding 3uL of CellTiter-Glo detection reagent (Promega).
# 6. Plates were covered with gasket lids and incubated for 10 minutes at room temperature.
# 7. Luminescence was measured on a ViewLux plate reader (PerkinElmer).
# Potency means the concentration at half of the fitted maximal effect.
SMILES,Potency,viability (% of control)
Cn1c(=O)n(-c2ccc(C(C)(C)C#N)cc2)c2c3cc(-c4cnc5ccccc5c4)ccc3ncc21,0.027 µM (active),–
CCCc1ncc(C(=O)O)s1,–,80.5%
COc1ccc2c(c1)OC[C@]1(O)c3cc4c(cc3O[C@H]21)OCO4,–,58.7%
C[C@@H]1COCCN1c1cc(C2(S(C)(=N)=O)CC2)nc(-c2ccnc3[nH]ccc23)n1 (stereo not given in full),1.48 µM (active),–
CC(=O)Nc1nc(C)c(-c2ccc(Cl)c(S(=O)(=O)NCCO)c2)s1,0.82 µM (active),–
C[C@@H](c1ncncc1F)C(O)(Cn1cncn1)c1ccc(F)cc1F (stereo not given in full),–,74%
Cc1c[nH]c2ccccc12,–,69.3%
CC1=CC2=C(C)C(=O)C(C)(O)C(O)C2CO1 (stereo not given),–,79.1%
NC1CCC(Nc2cc(-c3cccc(NCc4cccc(F)c4)n3)c(Cl)cn2)CC1 (stereo not given),0.146 µM (active),–
CC(C)=CCC[C@](C)(O[C@@H]1O[C@H](CO[C@@H]2OC[C@@H](O)[C@H](O)[C@H]2O)[C@@H](O)[C@H](O)[C@H]1O)[C@H]1CC[C@]2(C)[C@@H]1[C@H](O)C[C@@H]1[C@@]3(C)CC[C@H](O[C@@H]4O[C@H](CO)[C@@H](O)[C@H](O)[C@H]4O[C@@H]4O[C@H](CO)[C@@H](O)[C@H](O)[C@H]4O)C(C)(C)[C@@H]3CC[C@]12C,–,78.7% [at 17.3 µM]
O=C(O)C1(Cc2cccc(Nc3nccs3)n2)CCC(Oc2cccc(Cl)c2F)CC1 (stereo not given),0.517 µM (active),–
CC(C)=CCC(O)/C(C)=C/CO[C@@H]1O[C@H](CO)[C@@H](O)[C@H](O)[C@H]1O (stereo not given in full),–,86.9%
CN1CCN(c2ccc3nc(-c4c(N)c5c(F)cccc5[nH]c4=O)[nH]c3c2)CC1,0.0116 µM (active),–
COc1ccc(-c2oc3ncnc(N)c3c2-c2ccc(NC(=O)Nc3cc(C(F)(F)F)ccc3F)cc2)cc1,41.1 nM (active) and 66.1 nM (active),–
COCCn1c2c([n+](Cc3cnccn3)c1C)C(=O)c1ccccc1C2=O,0.0093 µM (active),–
C=C1C(=O)O[C@@H]2/C=C(\CO)CC/C=C(/C=O)C[C@H](O)[C@@H]12,4.11 µM (active),–
CN(CC(=O)N(Cc1ccc(C2CCCCC2)cc1)c1ccc(C(=O)O)c(O)c1)S(=O)(=O)c1c(F)c(F)c(F)c(F)c1F,4.17 µM (active),–
CN1C(CSCC(F)(F)F)Nc2cc(Cl)c(S(N)(=O)=O)cc2S1(=O)=O (stereo not given),–,56.8%
O=C(O)Cc1sc(-c2ccccc2)nc1-c1ccc(Cl)cc1,–,87.2%
COc1cnc(-n2cnc(C)n2)c2[nH]cc(C(=O)C(=O)N3CCN(C(=O)c4ccccc4)CC3)c12,–,88.9%

SMILES,Potency,viability (% of control)
O=C(Nc1ccc(-c2ccc(Cl)c(Cl)c2)cc1)C1=C(O)c2ccccc2S(=O)(=O)N1,20.6 µM (active),–
C[C@@H]1C[C@H](N)C[C@H](c2ccncc2NC(=O)c2ccc(F)c(-c3c(F)cccc3F)n2)C1,1.18 µM (active),–
CCn1c(-c2nonc2N)nc2c(C#CC(C)(C)O)ncc(OC[C@H]3CCCNC3)c21,16.6 µM (active),–
COC1OC(=O)C2=C1C1(C)CCCC(C)(C)C1CC2O (stereo not given),–,66.3%
CCC(=O)O[C@H]1[C@H](O[C@@H]2[C@@H](C)[C@H](O[C@H]3C[C@@](C)(OC)[C@@H](O)[C@H](C)O3)[C@@H](C)C(=O)O[C@H](CC)[C@@](C)(O)[C@H](O)[C@@H](C)C(=O)[C@H](C)C[C@@]2(C)O)O[C@H](C)C[C@@H]1N(C)C,–,81.9%
O=S(=O)(Nc1ccc(-c2cccnc2)c2cccnc12)c1cccc(C(F)(F)F)c1,6.61 µM (active),–
COc1ccc(CCN2CCC(Nc3nc4ccccc4n3Cc3ccc(F)cc3)CC2)cc1,4.22 µM (active),–
Cn1c(CNc2ccc(C(=N)N)cc2)nc2cc(C(=O)N(CCC(=O)O)c3ccccn3)ccc21,4.61 µM (active),81.5% [at 0.588 µM]
C[C@@]12C[C@]3(O)O[C@H](O1)[C@]1(COC(=O)c4ccccc4)[C@H]3C[C@@]12O[C@@H]1O[C@H](COC(=O)c2ccccc2)[C@@H](O)[C@H](O)[C@H]1O,–,57.5% [at 17.3 µM]
CC(=O)OCC(=O)NCCCOc1cccc(CN2CCCCC2)c1,–,95.9%
C[C@@H](O)[C@H]1C(=O)N2C(C(=O)O)=C([C@H]3CCCO3)S[C@H]12,–,81.7%
CCC(c1ccc(O)cc1)C(CC)c1ccc(O)cc1 (stereo not given),20.9 µM (active),–
Clc1ccc2c(c1)Nc1ccccc1S2,–,60.8%
N[C@@H](CC(=O)N1CCn2c(nnc2C(F)(F)F)C1)Cc1cc(F)c(F)cc1F,–,91.6%
COC(=O)[C@H]1[C@@H](O)[C@@]2(O)c3c(OC)cc(O[C@@H]4O[C@@H]([C@@H](O)CO)CO[C@H]4OC)cc3O[C@@]2(c2ccc(OC)cc2)[C@@H]1c1ccccc1,2.35 µM (active),–
CCC/C=C/c1cc2c(C=O)c(O)c(CC=C(C)C)cc2o1,14.6 µM (active),–
COc1ccc(C(=O)NCc2cc(C(C)C)no2)cc1OC1CCN(C)CC1,–,66.5%
CCOC(=O)C(C)(C)Oc1ccc(Cl)cc1,–,88.8%
C[C@@H](c1ccccc1)N(C(N)=NC#N)c1cccc2ncccc12,–,69.5%
